Compounds with a hit are over-represented: about 14% of the library has one in this group of screens.
MARV entry inh: Marburg virus entry inhibition; Marburg virus pseudotyped entry inhibition, cell reporter; Potency, µM (series often up to 37.8 µM), without a hit: at the top dose activity change, negative = inhibition, hits mostly inhibitors; 300,000 tested, 1.8% active; AID 540276; calls by dose curve; tested in HEK293 cells; also: potency is read from the fitted curve at half-maximal effect
HCMV inh: inhibitors of human cytomegalovirus; HFF cells, HCMV-luciferase reporter, 72 h; hits give low values; activity change, negative = inhibition, % at 57.5 µM; AID 1259415; 410,000 tested, 4.5% active; in the data active = activity change below about -60%; inconclusive = no clear call, values can overlap the other calls; inactive = above about -39%
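After 16 h attachment at 37C, HFF cells received test compound and HCMV-luciferase (1 PFU/cell); reporter luminescence read 72 h later, data normalized against buffer-only and known inhibitor Salinomycin.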
HCV inhibitor: inhibitors of hepatitis C virus infection; Huh7.5.1 HCVcc-Cre infection, luciferase reporter, 44 h; 340,000 tested, 3.4% active; Potency, µM (titrated, usually from 41.8 µM), without a hit: at the top dose activity change, negative = inhibition, actives largely listed as inhibitors; also: potency is read from the fitted curve at half-maximal effect
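HCVcc-Cre virus at an moi near 0.5 was added right after compound to cells cultured 4 h from seeding (1,000 cells/well). Luciferase activity was determined 44 h later, 15 min after substrate addition at RT.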
Pf growth 48h: inhibits P. falciparum growth in the first generation, 48 h; Potency, µM (doses to about 28.7 µM), without a hit: top-dose activity change, negative = inhibition, hits mostly inhibitors; P. falciparum luciferase growth in erythrocytes, 48 h; 310,000 tested, 5.9% active; also: potency is read from the fitted curve at half-maximal effect
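Luciferase-expressing P. falciparum in infected erythrocytes (2% hematocrit, 0.1% parasitemia final) in RPMI 1640/0.5% Albumax were exposed to compound for 48 hours at 37 C, 5% CO2; growth read as luminescence.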
Pf growth 96h: P. falciparum growth inhibition at 96 hour, primary screen for plastid delayed-death inhibitors; P. falciparum luciferase reporter growth, 96 h; Potency, µM (doses to about 28.7 µM), for the others: at the top dose activity change, negative = inhibition, usual class: inhibitors; 320,000 tested, 6.9% active; also: potency is read from the fitted curve at half-maximal effect
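Parasite growth measured via integrated firefly luciferase reporter in P. falciparum. Infected erythrocytes at 2% hematocrit, 0.05% parasitemia final were treated 96 hours at 37 C under 5% CO2, and luminescence was read.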
LASV entry inh: Lassa virus entry inhibition; Potency, µM (series often up to 37.9 µM), without a hit: at the top dose activity change, negative = inhibition, actives largely listed as inhibitors; Lassa virus pseudotype entry inhibition, cell reporter; 300,000 tested, 1.2% active; calls by dose curve; tested in HEK293 cells; also: potency is read from the fitted curve at half-maximal effect; nearly all actives have a fitted effect of over 50% in size
Active calls of the source: *; ? = inconclusive; nt = no result shown; [ ] = dose if it differs, or a comment. Unless noted, calls follow the shape of the dose curve; as a rule, active = well fitted inhibition curve with a large enough effect; inconclusive = small, poorly fitted or top-dose-only effect, or another doubt; inactive = no such curve, though single readings can be large or run the other way. % is scaled to controls: 0 for no effect and ±100 for the full control effect.

SMILES	MARV entry inh	HCMV inh	HCV inhibitor	Pf growth 48h	Pf growth 96h	LASV entry inh
CCOC(=O)[C@H]1[C@H]2COc3ccc(Cl)cc3[C@@H]2N2C(=O)CN(Cc3ccc(Cl)cc3)C(=O)[C@@]12C	nt	-99.4*	-1.5%	14.7µM*	?	nt
CNC(=S)N(CCc1ccc(OC)c(OC)c1)Cc1cc2c(C)cc(C)cc2[nH]c1=O	0.5%	-29.8	-0.1%	?	11.7µM*	0.0%
C[C@H](CO)N1C[C@H](C)[C@H](CN(C)Cc2cccc(F)c2)Oc2ncc(C3=CCCC3)cc2C1=O	nt	11.6	nt	nt	nt	nt
CCOC(=O)C1=C(c2ccccc2)NC(=S)NC1c1cc([N+](=O)[O-])ccc1OC (stereo unspecified)	-4.6%[46.1 µM]	-17.0	-17.3%	11.7µM*	8.1%	-7.4%
CCN(CC(=O)Nc1ccc(NC(C)=O)cc1)C(=O)c1ccc2c(c1)S(=O)(=O)N=C1CCCCCN12	40.5%	-18.7	7.8%	-24.5%	35.3%	?
CCN(Cc1ccccc1)S(=O)(=O)c1ccc(C(=O)N2CCN(c3nc4ccccc4s3)CC2)cc1	?	-66.5*	10µM*	-0.5%	-6.5%	-0.4%
Cc1cc(C)nc(/N=C(\N)Nc2ccc(OCc3ccccc3)cc2)n1	?	-74.7*	10µM*	?	47.1%	?
COCCNc1nc2c(S(=O)(=O)c3ccccc3)nnn2c2ccc(Cl)cc12	4.6%[46.1 µM]	-6.5	nt	nt	nt	nt
CC(C)CON=C1C[C@@H](O)[C@@H](O)[C@@H]2[C@H]3C(=O)N(Cc4ccc5c(c4)OCO5)C(=O)[C@@H]3CC[C@@H]12	-29.9%[14.2 µM]	nt	nt	nt	nt	nt
COC(=O)c1ccc(C(=O)NC2CCCc3c2cnn3-c2ccc(C)c(C)c2)cc1 (stereo unspecified)	?	?	12.6µM*	-4.6%	?	?
CC1(C(=O)NS(=O)(=O)C2CC2)CCCN(C(=O)Cc2ccc3ccccc3c2)C1 (stereo unspecified)	nt	14.5	nt	nt	nt	nt
COc1ccc(CNC(=O)c2nc(SCc3ccc(C)cc3)ncc2Cl)cc1	15.0%[46.1 µM]	-69.6*	nt	nt	nt	?
C/C(=N\NC(=O)c1cccc(F)c1)c1ccc(Br)s1	-25.9%	-1.9	-26.5%	?	3.7µM*	?
COc1ccc2sc(-c3ccccc3OC)c(-c3ccc4c(c3)OCCO4)c2c1	nt	-11.9	?	10.4µM*	2.62µM*	nt
C(=N\Nc1nc(N2CCCC2)nc(N2CCCC2)n1)/c1ccncc1	1.3%[46.1 µM]	-8.3	?	-0.3%	-0.9%	-19.2%
C[C@H]1CC[C@]2(O[C@@H](CCO)C[C@H](O)[C@H]2O)O1	nt	14.2	11.6%	nt	nt	nt
CC(C)C(=O)N1CCc2cc(-c3csc(N)n3)ccc21	?	-37.1	-27.3%	10.4µM*	-12.4%	?
CCc1ccc(NC(=O)C(=O)NCC2CCCN2S(=O)(=O)c2ccccc2)cc1 (stereo unspecified)	?	-33.6	?	?	?	-28.8%
COc1cccc(CNC(=O)Cn2nc(C)c3c(C)n(-c4ccc(C)cc4)nc3c2=O)c1OC	nt	?	-10.0%	7.9%	?	nt
CC(=O)Nc1ccc(S(=O)(=O)NCCc2ccc(S(N)(=O)=O)cc2)cc1	-3.3%	-3.9	7.9%	nt	10.4µM*	-1.8%
O=C(CCCN1C(=O)/C(=C/c2cccc(Br)c2)SC1=S)Nc1ccccn1	?	-101.5*	11.2µM*	?	?	-10.0%
COc1ccccc1CC(=O)Nc1cccc(S(=O)(=O)N2CCOCC2)c1	8.6%	0.7	?	-42.9%	?	-7.9%
CC(C)(C)[C@H]1COC(=O)CCCC/C=C\C[C@H](CC(=O)N(CCO)Cc2ccccc2)C(=O)N1	nt	20.6	10.0%	nt	nt	nt
Cn1c(Cn2c(=O)sc3ccccc32)nnc1SCc1cccc(F)c1	nt	0.8	0.2%	-5.2%	4.2%	nt
CCN1C(=O)/C(=C/c2nc3ccccc3c(=O)n2-c2ccccc2)c2ccccc21	-24.6%	-102.2*	-9.0%	?	48.6%	?
SMILES	MARV entry inh	HCMV inh	HCV inhibitor	Pf growth 48h	Pf growth 96h	LASV entry inh
COc1ccc(S(=O)(=O)N2CCC3(CC2)OCCN3S(=O)(=O)c2ccc(OC)cc2)cc1	-18.0%	?	-22.8%	?	9.28µM*	-9.4%
COc1ccc(CN2CCNC(=O)C2CC(=O)NC2CCCC2)c(OC)c1 (stereo unspecified)	nt	24.9	-5.1%	?	-11.2%	nt
Cc1cc(/C=C2\NC(=O)N(Cc3ccc(Cl)cc3)C2=O)c(C)n1C	-21.6%	-30.4	-5.1%	9.28µM*	?	9.1%
O=C(NC(c1ccccc1)C(Cl)Cl)c1ccccc1 (stereo unspecified)	?	-12.1	15.6%	-27.2%	2.62µM*	7.4%
O=C(NC1CCN(Cc2ccccc2)CC1)c1cccc(S(=O)(=O)Nc2ccc(F)cc2)c1	nt	-77.0*	?	4.15µM*	2.08µM*	nt
Cc1ccccc1C(=O)N1CCc2cc(-c3csc(NC(=O)CN4CCCC4)n3)ccc21	?	-78.8*	?	4.15µM*	-4.7%	?
CCC(Oc1ccccc1)C(=O)Nc1cc(C(F)(F)F)ccc1N1CCOCC1 (stereo unspecified)	-28.4%	-1.8	?	1.65µM*	1.47µM*	-0.8%
Cc1cccc(-n2c3nc(=O)n(C)c(=O)c-3cc3c(C)nn(-c4ccccc4)c32)c1C	-7.2%[46.1 µM]	-4.3	nt	nt	nt	18.6%[46.1 µM]
Cc1sc2nc(-c3ccccc3)[nH]c(=O)c2c1-c1ccccc1	8.7%	nt	1.6%	16.8%	15.7%	-0.8%
CC(=O)CCc1c[nH]c2c(C(=O)O)cccc12	-2.0%	2.2	1.9%	22.3%	11.7µM*	?
COc1ccc(/C=C2/SC(=S)N(CCC(=O)O)C2=O)cc1	-30.0%	-32.1	nt	-13.4%	47.3%	51.1%[14.3 µM]
CC(=O)N1CCCC1c1nc2ccccc2n1Cc1cccc(Cl)c1 (stereo unspecified)	-2.5%[46.1 µM]	5.8	nt	nt	nt	-1.1%[46.1 µM]
CCOc1ccc(CNC(=O)c2ccc3c(c2)N(Cc2ccccc2)CCS3)cc1	?	-28.4	nt	nt	nt	nt
O=C(COc1ccccc1-c1ccccc1)NCc1cccc(Cl)c1	?	?	?	?	13.1µM*	1.7%
O=[N+]([O-])c1ccc(N/N=C/c2cccnc2)cc1	-1.1%	32.2	11.2µM*	-21.3%	?	-4.7%
Cc1c(-c2ccc(Cl)cc2)c(=O)oc2c(CN3CCCC3)c(O)ccc12	nt	-7.9	nt	nt	nt	22.5%[46.1 µM]
CCCN1CCc2nc(N3CCN(c4ncccn4)CC3)ncc2C1	nt	0.7	nt	nt	nt	8.4%[46.1 µM]
Cc1ccc(C2=NCC(C)n3nc4cc(C(F)(F)F)ccc4c32)cc1 (stereo unspecified)	nt	58.7	nt	nt	nt	nt
CC(=O)Nc1nn(C)c2nc3cc(C)ccc3cc12	4.1%	124.8	?	6.8%	40.2%	13.1%
CCC(Sc1nc(-c2ccc(F)cc2)nc2c1Cc1c(CO)cnc(C)c1O2)C(=O)Nc1ccc(F)cc1 (stereo unspecified)	nt	16.9	nt	nt	nt	2.7%[46.1 µM]
CC(=O)Nc1sc2c(c1CN1CCCC1)CCCC2	?	8.5	?	?	?	-16.1%
O=C(Nc1cccc(Cl)c1)Nc1cc(S(=O)(=O)N2CCOCC2)ccc1N1CCCC1	?	-79.5*	-13.9%	13.1%	1.8%	?
CCOC(=O)N1CCN(C(=O)c2ccc3nc(N4CCC(C)CC4)sc3c2)CC1	-3.0%	-18.3	-20.4%	?	163.5%	3.4%
Nc1c2c(nc3ccn(-c4ccccc4)c(=O)c13)CCCCC2	-6.4%	-27.8	-13.2%	?	16.5µM*	?
COc1cccc(C(=O)N2CCc3c([nH]c4ccccc34)C2c2ccc(SC)cc2)c1 (stereo unspecified)	nt	-63.8*	nt	nt	nt	?
